“And” between values parts separate entries of the source, which are not always exact repeats. Identical values can stand only once. Out of some 410,000 compounds screened, about 5,000 (1.2%) were called active. Entries that show only a call come without a potency. Not shown: some 13% with an inconclusive outcome. Calls come from the whole dose curve; as a rule, active = well fitted inhibition curve with a large enough effect; inconclusive = small, poorly fitted or top-dose-only effect; inactive = no such curve, though single readings can be large or run the other way. Only a selection was taken, and actives are over-represented in it overall.
Potency is the fitted concentration of half-maximal effect.

The nature of the assay: qHTS for Inhibitors of TGF-b. Note: nearly all actives have a fitted effect of over 65% in size. The conditions noted are these: HepG2 CAGA-GFP TGF-b/SMAD3 reporter, GFP fluorescence, 18 h, TGF-beta stimulated, 500 pg/mL final; series mostly up to 46.1 µM. An outline of the steps: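 TGF-beta reporter screen: HEPG2 CAGA-GFP, 1% FBS, 500 pg/mL TGF-beta final, 18 h; per-cell GFP summed per well; curves fitted and categorized by class.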
For orientation: In qHTS, concentration-response curves come from the screen itself.
Turning to `COc1ccc(-c2nc(C)c(CCNC(=O)c3ccc(C(F)(F)F)cc3)s2)cc1OC`, the Potency entry is “inactive”. The result for `COc1ccc(N(C)C(=O)CCS(=O)(=O)c2cccc3nsnc23)cc1` reads “inactive”; that for `COc1ccc(NC(=O)CSc2nccn2C2CCCC2)cc1OC`, “inactive”. The result for `O=c1[nH]c2cc(Br)ccc2n2cccc12` reads “inactive”; that for `Oc1ccc(Br)cc1/C=N/Nc1ccccn1`, 0.562 µM (active). With `CCc1ccc(C2C(C(=O)Nc3ccccc3)=C(C)Nc3c(C(=O)Nc4ccc(C)cc4)cnn32)cc1` (configuration not stated) the entry was “inactive”. `O=C(C1CC1)N1CCc2cc(Br)cc(S(=O)(=O)N3CCN(c4ccccc4F)CC3)c21`: the Potency entry is “inactive”. The result for `Oc1c(CN2CCN(c3ccc(F)cc3)CC2)cc(Cl)c2cccnc12` reads 7.08 µM (active); that for `OCCCNc1nccc(-c2cc(Nc3cccc(Cl)c3)ncn2)n1`, 0.447 µM (active); that for `Cc1cc(C)n(-c2nc(C(F)(F)F)nc3ccccc23)n1`, “inactive”. With `O=C(Nc1ccc(Br)cn1)c1ccc([N+](=O)[O-])o1` the figure was 10 µM (active); with `COc1ccc(Cl)cc1NC(=O)C(C)Sc1nc2c(c(=O)[nH]1)CCCC2` (configuration not stated), “inactive”. Consider `Cc1ccc(-n2nc(C)c3c(C)cc(=O)n(CC(=O)Nc4ccc(C(C)C)cc4)c32)cc1`, for which the Potency entry was “inactive”. With `CCOC(=O)c1c(NC(=O)/C(C#N)=C/c2ccccc2)sc2c1CCC2` the entry was “inactive”. With `COc1ccc(C(=O)NCC(=O)N/N=C/c2ccc([N+](=O)[O-])s2)cc1OC` the figure was 11.2 µM (active); with `CC(=O)c1nn(-c2ccc(OC(F)(F)F)cc2)nc1Nc1ccccc1`, “inactive”. The result for `COc1ccc(C2=NC(c3ccncc3)=Nc3ccc(Br)cc3N2)cc1` reads “inactive”. Turning to `O=C(O)c1ccc2c(c1)N(Cc1ccc(F)cc1)C(=O)c1ccccc1S2=O` (configuration not stated), the Potency result was “inactive”. With `Cc1cccc(CN2Cc3cccc4c3[C@H](C=CC4)CC2=S)c1` the entry was “inactive”; with `CC(C)Oc1ccc(NC(=O)c2cc3ccccc3o2)cc1`, “inactive”. In the case of `CCNS(=O)(=O)c1ccc(NC(=O)c2cncc(Br)c2)cc1`, the Potency result was “inactive”.

Turning to `COc1ccc(CCN2C(=O)C(C)=C(C)C2=O)cc1OC`, the Potency entry is “inactive”. Turning to `Nc1ccc(/C=C/c2ccnc3ccccc23)c([N+](=O)[O-])c1`, the Potency entry is “inactive”.

On to `Cc1ccc(S(=O)(=O)c2nc(-c3cccs3)oc2NCc2cccnc2)cc1`, for which the Potency entry was “inactive”. With `Cc1ccc(Cn2cc(CCC(=O)NCc3ccc(OC(C)C)cc3)c3ccccc32)cc1` the entry was “inactive”; with `Cc1nnc(SCC(=O)NCc2ccccc2Cl)c2nn(-c3ccccc3)c(C)c12`, “inactive”. Consider `Cc1ccc(-c2nnc(Nc3cccc(Br)c3)c3ccccc23)cc1S(=O)(=O)NCC1CCCO1` (configuration not stated), for which the Potency entry was “inactive”.

As for `O=C(CCS(=O)(=O)c1ccccc1)Nc1nc2c(s1)CCCC2`, the Potency entry was “inactive”.

On to `COc1ccc(-c2nc(=N)sn2-c2ccccc2)cc1`, for which the Potency result was “inactive”.

As to `CCOc1ccc(NC(=O)C2CCN(S(=O)(=O)c3cc(-c4noc(C)n4)ccc3C)CC2)cc1`, the Potency result is “inactive”. With `CCOc1cccc2sc(N3CCN(C(=O)C4CC4)CC3)nc12` the entry was “inactive”; with `O=C(CSc1c2c(nc3ccc(Cl)cc13)CCCC2)NCc1ccco1`, “inactive”. The result for `CCCOc1ccccc1C1CC(=O)Nc2cc3c(cc21)OCO3` (configuration not stated) reads 7.08 µM (active). With `Cc1ccc(-n2nc(CO)c(C(=O)NCCc3ccccc3)n2)cc1` the entry was “inactive”; with `CCCCN1CC(c2nc3ccccc3n2CCCCOc2ccc(C)cc2C)CC1=O` (configuration not stated), 11.2 µM (active); with `COc1ccc(-c2cn3nc(N4CCC(C(=O)Nc5cccc(C)c5C)CC4)sc3n2)cc1`, “inactive”.

With `Oc1c(C(c2ccccn2)N2CCOCC2)ccc2cccnc12` (configuration not stated), the Potency was 3.98 µM (active). In the case of `CC1CC(C)CN(C(=O)C2CC(=O)N(c3ccc(F)cc3)C2)C1` (configuration not stated), the Potency result was “inactive”. With `COC(=O)CCc1ccccc1S(=O)(=O)N(CCC(=O)OC)Cc1ccccc1` the entry was “inactive”; with `CCOC(=O)c1ccc(N2C(=O)c3n[nH]c(C)c3C2c2ccc(O)c(OC)c2)cc1` (configuration not stated), 11.2 µM (active); with `O=[N+]([O-])c1ccccc1S(=O)(=O)Nc1cccc2cccnc12`, 1.26 µM (active) and 6.31 µM (active). The result for `Cc1ccc(C(=O)N/C(=C\c2cccs2)C(=O)NCCc2ccccn2)cc1C` reads “inactive”; that for `CCN(CC)c1ccc(/C=C/c2c(C)cnc3ccc(C)cc23)cc1`, “inactive”; that for `O=C1COc2ccc(-c3csc(-c4ccc(Cl)cc4)n3)cc2N1`, “inactive”. Consider `O=C(Nc1ccccc1Cl)N1CCC(CN2CCCCC2)CC1`, for which the Potency entry was “inactive”. With `COc1ccc(C(=O)Nc2ccc(-n3nncc3-c3ccccc3)cc2)cc1OC` the entry was “inactive”. For `CCNC(=O)c1cc2n(n1)CCCN(Cc1ccc(C)cc1)C2=O`, the Potency result is “inactive”. With `Cc1cc(C)cc(OC(C)C(=O)Nc2nc3c(s2)CCCC3)c1` (configuration not stated), the Potency entry was “inactive”. Take `COC(=O)c1ccc2nc(C3CCCCC3)c(Cc3cccc(F)c3)n2c1`: the Potency result is “inactive”. For `CSc1ccc(C2c3c(oc4ccccc4c3=O)C(=O)N2CCCN2CCOCC2)cc1` (configuration not stated), the Potency result was “inactive”. Consider `CCC(C)N(C(=O)CSc1nnnn1-c1ccccc1OC)C1CCS(=O)(=O)C1` (configuration not stated), for which the Potency result is “inactive”.

Regarding `CCc1ccc(-n2nc(C)c3c(C)cc(=O)n(CC(=O)Nc4ccc(F)cc4C)c32)cc1`, the Potency result was “inactive”. The result for `CCOc1ccc(Cl)cc1-c1cc(C(=O)NCc2cccs2)[nH]n1` reads “inactive”.

For the molecule `Cc1cccc(C)c1NC(=O)C(Cl)C(=O)c1ccccc1` (configuration not stated), the Potency was 11.2 µM (active).

As for `CN(C)C(CNC(=O)c1cc2ccccc2o1)c1ccccc1` (configuration not stated), the Potency result was “inactive”. Consider `Cc1cn(C)c(CC(=O)NCc2ccc(Cl)cc2)c1C(=O)O`, for which the Potency result was “inactive”. With `CCOc1ccc(N(CC)C(=O)c2noc3c2COc2ccc(C)cc2-3)cc1` the entry was “inactive”.

The values are drawn from PubChem BioAssay AID588855 (National Center for Advancing Translational Sciences (NCATS), 2011).
